# Reference: PubChem BioAssay (NCI)
# This is part of a sample that, as a whole, favours compounds with a hit. Of some 83,000 tested, about 20% had one in any assay.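 Step 1: grow cells in 96-well plates. Step 2: add test compound at a single concentration. Step 3: incubate 48 h. Step 4: record percent growth.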 Unmarked numbers belong to inactive results. Activity calls are given as the source filed them. The calls were made as follows: active = growth percent below 10; inactive = the rest.
# Key:
# Experiment in all cases: NCI-60 one-dose screen, 48 h (100 = growth as untreated, 0 = no growth, -100 = all killed)
# Conditions in all cases: 10 µM unless noted
# SR leukemia = system: SR leukemia
# RPMI-8226 leukemia = system: RPMI-8226 leukemia
# OVCAR-8 ovarian = system: OVCAR-8 ovarian
# OVCAR-5 ovarian = system: OVCAR-5 ovarian
# OVCAR-4 ovarian = system: OVCAR-4 ovarian
# SK-OV-3 ovarian = system: SK-OV-3 ovarian
# IGROV1 ovarian = system: IGROV1 ovarian
# OVCAR-3 ovarian = system: OVCAR-3 ovarian
# HS 578T breast = system: HS 578T breast
# NCI/ADR-RES ovarian = system: NCI/ADR-RES ovarian
# T-47D breast = system: T-47D breast
# BT-549 breast = system: BT-549 breast
# MDA-MB-435 melanoma = system: MDA-MB-435 melanoma
# SW-620 colon = system: SW-620 colon
# MCF7 breast = system: MCF7 breast
# HCT-116 colon = system: HCT-116 colon
# HCC-2998 colon = system: HCC-2998 colon
# KM12 colon = system: KM12 colon
Compound,growth (SR leukemia),growth (RPMI-8226 leukemia),growth (OVCAR-8 ovarian),growth (OVCAR-5 ovarian) [%],growth (OVCAR-4 ovarian),growth (SK-OV-3 ovarian),growth (IGROV1 ovarian),growth (OVCAR-3 ovarian),growth (HS 578T breast) [%],growth (NCI/ADR-RES ovarian) [%],growth (T-47D breast) [%],growth (BT-549 breast),growth (MDA-MB-435 melanoma),growth (SW-620 colon),growth (MCF7 breast),growth (HCT-116 colon),growth (HCC-2998 colon),growth (KM12 colon)
COc1ccc(N(Cc2cc(OC)c(OC)c(OC)c2)C2OC(=O)c3ccccc32)cc1 (stereo unspecified),12.1%,10.6%,22.1%,65.5,62.7%,13.3%,36.3%,-18.4% (active),22.1,10.1,45.8,66.1%,-55% (active),20.3%,16.4%,23%,43.9%,27.7%
CCN(CC)c1ccc(/C=C/C2=[N+](C)c3ccccc3C2(C)C)cc1,28.1%,-20.9% (active),24.7%,34.7,40.6%,-0.178% (active),18.6%,5.97% (active),27,84.8,14,0.697% (active),-1.89% (active),15.4%,4.72% (active),13.1%,24.1%,-28% (active)
COc1cc(C(=O)/C=C/c2c(C)n([O-])c3ccc(C)cc3[n+]2=O)cc(OC)c1OC,-35.2% (active),-17.3% (active),5.36% (active),78.3,36.9%,96%,73.7%,13.2%,52.8,81.2,17.6,76.7%,60.1%,0.477% (active),29.4%,15%,104%,34.8%
CCOC(=O)c1cnc2cc(Cl)c(F)cc2c1Nc1cccc(NS(C)(=O)=O)c1,112%,105%,102%,93.2,95.5%,111%,91%,102%,93.7,81,93.5,105%,104%,94.1%,92.5%,86.5%,98.4%,93.8%
COc1cccc(-n2cc(-c3nc(Nc4cc(C)[nH]n4)c4ccccc4n3)nn2)c1,27.8%,48.4%,38.3%,56.5,17.2%,10.8%,18%,59.4%,46.4,30.6,17.6,49.3%,34%,66.5%,37.6%,41.5%,44.5%,23%
COCCCN=C(N)c1ccc(NC(=O)c2ccc(C(=O)Nc3ccc(C(N)=NCCCOC)cc3)cc2)cc1,72.3%,63.2%,106%,110,105%,115%,120%,154%,151,112,108,78.6%,88.4%,106%,109%,79.7%,116%,132%
O=C1O[C@H]([C@H](O)CO)C(O)=C1O,88.5%,99.1%,97%,101,119%,112%,104%,104%,117,96.6,114,93.1%,106%,87.3%,103%,98.2%,98.3%,103%
Cc1ccc2c(c1)C(=O)c1c-2c(OCCCN(C)C)nc2ccccc12,-27.5% (active),-16.3% (active),17.2%,51.6,27.3%,60.3%,3.1% (active),55%,35.3,25.1,63.4,71.5%,-32.1% (active),-57.3% (active),-75.8% (active),21%,-15.2% (active),-46.4% (active)
COc1ccc(S(=O)(=O)NCCCNc2nccc(-c3c(-c4cccc(N)c4)nc4sccn34)n2)cc1,86.4%,84%,93.5%,134,97.1%,112%,87.1%,94.5%,93.9,94.7,63,102%,70.2%,138%,69.3%,99.2%,144%,39.4%
C=C1CC2(OC1=O)C(=O)Nc1ccccc12 (stereo unspecified),5.16% (active),24.4%,89.4%,66,37.3%,115%,63%,6.75% (active),83.1,66.5,37.3,75.3%,49.7%,4% (active),16.4%,31.4%,90.1%,97.3%
O=c1ccc2cc3ccccc3cc2[nH]1,82.1%,87.4%,105%,82,95.1%,102%,98.2%,87.4%,50.9,93,96.9,108%,92.3%,97.4%,96.6%,99.2%,83.3%,101%
COc1cc(NCCCCCN=C(N)NC(N)=NC(C)C)c2ncccc2c1,46.3%,37.6%,23.8%,71.5,-16.7% (active),83.3%,-13.1% (active),-39.8% (active),64,99.5,24.6,-0.951% (active),69.2%,25.2%,-91.6% (active),-4.52% (active),11%,3.06% (active)
CSc1[nH]c2ncnc(N)c2c1C#N,99.5%,106%,115%,87.4,94.2%,92.7%,92.4%,125%,130,86.1,97.3,85.9%,102%,128%,100%,102%,108%,122%
C/C=C/C(N)=O,92%,109%,106%,100,107%,110%,106%,99%,99.9,106,115,99.7%,96.4%,96.8%,92.1%,98.4%,109%,103%
CCOC(=O)c1c2ncccc2n2c(=O)n(-c3ccc(Cl)cc3)nnc12,91.4%,92.8%,57.1%,67.7,84.6%,92.2%,85.6%,95.2%,93.9,59.8,61.1,43.6%,49.7%,105%,76.6%,86.9%,90.3%,70.7%
COc1cc(C#N)cc(OC)c1OCCN(CCOc1c(OC)cc(C#N)cc1OC)S(=O)(=O)c1ccc(C)cc1,106%,90.6%,54.1%,108,107%,119%,77.3%,118%,99,95.9,96.3,107%,114%,99.6%,108%,81.6%,94.8%,108%
O=C(Cc1ccccc1)c1ccc(Cl)cc1,96.7%,160%,103%,83.2,107%,107%,105%,111%,120,96.6,91.1,106%,94.3%,99%,95.6%,93.2%,99%,101%
